Numbering of substitutions follows the chain as printed.
Key:
Assay in all cases: PBM; 200 nM protein, PBS
Details in all cases: dsDNA, one strand shown
HOXB9 [1] = molecular target: HOXB9 (Homo sapiens, UniProt P17482 171-250, T197M)
HOXC10 [2] = molecular target: HOXC10 (Homo sapiens, UniProt Q9NYD6 254-340)
HOXB9 [3] = molecular target: HOXB9 (Homo sapiens, UniProt P17482 171-250)
HOXD13 [4] = molecular target: HOXD13 (Homo sapiens, UniProt P35453 263-343, T313R)
HOXC9 [5] = molecular target: HOXC9 (Homo sapiens, UniProt P31274 178-260, R193K)
Sequence of HOXC9 (Homo sapiens, UniProt P31274 178-260, R193K) (P31274 178-260 R193K): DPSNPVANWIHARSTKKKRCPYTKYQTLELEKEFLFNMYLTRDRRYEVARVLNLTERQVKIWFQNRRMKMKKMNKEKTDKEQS

HOXD13 [6] = molecular target: HOXD13 (Homo sapiens, UniProt P35453 263-343)
Sequence of HOXD13 (Homo sapiens, UniProt P35453 263-343) (P35453 263-343): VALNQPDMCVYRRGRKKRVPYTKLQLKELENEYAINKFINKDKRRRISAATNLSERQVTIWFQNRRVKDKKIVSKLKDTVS

HOXC10 [7] = molecular target: HOXC10 (Homo sapiens, UniProt Q9NYD6 254-340, K271E)
Sequence of HOXC10 (Homo sapiens, UniProt Q9NYD6 254-340, K271E) (Q9NYD6 254-340 K271E): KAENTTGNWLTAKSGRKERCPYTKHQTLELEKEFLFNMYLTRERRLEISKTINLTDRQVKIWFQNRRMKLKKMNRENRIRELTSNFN

HOXD13 [8] = molecular target: HOXD13 (Homo sapiens, UniProt P35453 263-343, T313A)
Sequence of HOXD13 (Homo sapiens, UniProt P35453 263-343, T313A) (P35453 263-343 T313A): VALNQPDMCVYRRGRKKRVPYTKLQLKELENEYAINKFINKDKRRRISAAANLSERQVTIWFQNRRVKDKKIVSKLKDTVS

HOXB9 [9] = molecular target: HOXB9 (Homo sapiens, UniProt P17482 171-250, R186Q)
Sequence of HOXB9 (Homo sapiens, UniProt P17482 171-250, R186Q) (P17482 171-250 R186Q): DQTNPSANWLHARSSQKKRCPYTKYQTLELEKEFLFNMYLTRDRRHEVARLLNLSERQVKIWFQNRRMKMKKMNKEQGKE

HOXC9 [10] = molecular target: HOXC9 (Homo sapiens, UniProt P31274 178-260, R222W)
Sequence of HOXC9 (Homo sapiens, UniProt P31274 178-260, R222W) (P31274 178-260 R222W): as the sequence (P31274 178-260 R193K) above, with K16R, R45W counted along it

ALX4 [11] = molecular target: ALX4 (Homo sapiens, UniProt Q9H161 200-286)
Sequence of ALX4 (Homo sapiens, UniProt Q9H161 200-286) (Q9H161 200-286): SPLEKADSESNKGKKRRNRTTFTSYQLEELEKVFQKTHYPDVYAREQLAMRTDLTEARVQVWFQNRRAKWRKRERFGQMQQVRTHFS

ALX4 [12] = molecular target: ALX4 (Homo sapiens, UniProt Q9H161 200-286, Q225E)
Sequence of ALX4 (Homo sapiens, UniProt Q9H161 200-286, Q225E) (Q9H161 200-286 Q225E): as the sequence (Q9H161 200-286) above, with Q26E counted along it

HOXB6 = HOXB6 (Homo sapiens, UniProt P17509 132-218, K202E)
Sequence of HOXB6 (P17509 132-218 K202E): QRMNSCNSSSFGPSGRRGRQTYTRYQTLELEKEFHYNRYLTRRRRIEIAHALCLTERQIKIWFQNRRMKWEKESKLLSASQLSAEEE

ALX3 [13] = molecular target: ALX3 (Homo sapiens, UniProt O95076 139-225, N203Q)
Sequence of ALX3 (Homo sapiens, UniProt O95076 139-225, N203Q) (O95076 139-225 N203Q): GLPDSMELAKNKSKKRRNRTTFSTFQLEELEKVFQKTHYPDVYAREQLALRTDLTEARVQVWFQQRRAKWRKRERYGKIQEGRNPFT

PAX4 [14] = molecular target: T1, PAX4 (Homo sapiens, UniProt O43316 9-242, F177V)
T1 sequence: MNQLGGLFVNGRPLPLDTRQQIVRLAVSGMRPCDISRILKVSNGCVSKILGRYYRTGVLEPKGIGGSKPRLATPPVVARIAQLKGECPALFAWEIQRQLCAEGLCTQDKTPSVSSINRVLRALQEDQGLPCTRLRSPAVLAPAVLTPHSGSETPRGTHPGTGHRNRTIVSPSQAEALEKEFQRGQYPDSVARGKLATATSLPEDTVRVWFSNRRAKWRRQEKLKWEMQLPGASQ

ALX3 [15] = molecular target: ALX3 (Homo sapiens, UniProt O95076 139-225)
Sequence of ALX3 (Homo sapiens, UniProt O95076 139-225) (O95076 139-225): as the sequence (O95076 139-225 N203Q) above, with Q65N counted along it

ALX3 [16] = molecular target: ALX3 (Homo sapiens, UniProt O95076 139-225, L168Q)
Sequence of ALX3 (Homo sapiens, UniProt O95076 139-225, L168Q) (O95076 139-225 L168Q): as the sequence (O95076 139-225 N203Q) above, with L30Q, Q65N counted along it

ALX3 [17] = molecular target: ALX3 (Homo sapiens, UniProt O95076 139-225, L168V)
Sequence of ALX3 (Homo sapiens, UniProt O95076 139-225, L168V) (O95076 139-225 L168V): as the sequence (O95076 139-225 N203Q) above, with L30V, Q65N counted along it

ALX3 [18] = molecular target: ALX3 (Homo sapiens, UniProt O95076 139-225, N203S)
Sequence of ALX3 (Homo sapiens, UniProt O95076 139-225, N203S) (O95076 139-225 N203S): as the sequence (O95076 139-225 N203Q) above, with Q65S counted along it

HOXC9 [19] = molecular target: HOXC9 (Homo sapiens, UniProt P31274 178-260, K195R)
Sequence of HOXC9 (Homo sapiens, UniProt P31274 178-260, K195R) (P31274 178-260 K195R): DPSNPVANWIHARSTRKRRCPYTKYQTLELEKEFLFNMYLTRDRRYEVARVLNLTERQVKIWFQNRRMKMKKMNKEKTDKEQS

HOXC9 [20] = molecular target: HOXC9 (Homo sapiens, UniProt P31274 178-260)
Sequence of HOXC9 (Homo sapiens, UniProt P31274 178-260) (P31274 178-260): as the sequence (P31274 178-260 R193K) above, with K16R counted along it

PAX4 [21] = molecular target: T2, PAX4 (Homo sapiens, UniProt O43316 9-242, R200K)
T2 sequence: T1 sequence with V169F, R192K

PAX4 [22] = molecular target: T3, PAX4 (Homo sapiens, UniProt O43316 9-242)
T3 sequence: T1 sequence with V169F

HOXA2 [23] = molecular target: HOXA2 (Homo sapiens, UniProt O43364 129-215, R185T)
Sequence of HOXA2 (Homo sapiens, UniProt O43364 129-215, R185T) (O43364 129-215 R185T): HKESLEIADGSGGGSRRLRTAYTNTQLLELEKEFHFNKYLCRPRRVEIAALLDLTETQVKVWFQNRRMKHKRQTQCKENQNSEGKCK

PAX4 [24] = molecular target: T4, PAX4 (Homo sapiens, UniProt O43316 9-242, R200Q)
T4 sequence: T1 sequence with V169F, R192Q

HOXA2 [25] = molecular target: HOXA2 (Homo sapiens, UniProt O43364 129-215, R185K)
Sequence of HOXA2 (Homo sapiens, UniProt O43364 129-215, R185K) (O43364 129-215 R185K): as the sequence (O43364 129-215 R185T) above, with T57K counted along it

PAX4 [26] = molecular target: T5, PAX4 (Homo sapiens, UniProt O43316 9-242, F177Y)
T5 sequence: T1 sequence with V169Y

PAX4 [27] = molecular target: T6, PAX4 (Homo sapiens, UniProt O43316 9-242, R227W)
T6 sequence: T1 sequence with V169F, R219W

HOXA2 [28] = molecular target: HOXA2 (Homo sapiens, UniProt O43364 129-215, Y150S)
Sequence of HOXA2 (Homo sapiens, UniProt O43364 129-215, Y150S) (O43364 129-215 Y150S): as the sequence (O43364 129-215 R185T) above, with Y22S, T57R counted along it

HOXA2 [29] = molecular target: HOXA2 (Homo sapiens, UniProt O43364 129-215)
Sequence of HOXA2 (Homo sapiens, UniProt O43364 129-215) (O43364 129-215): as the sequence (O43364 129-215 R185T) above, with T57R counted along it

PROP1 [30] = molecular target: PROP1 (Homo sapiens, UniProt O75360 56-141)
Sequence of PROP1 (Homo sapiens, UniProt O75360 56-141) (O75360 56-141): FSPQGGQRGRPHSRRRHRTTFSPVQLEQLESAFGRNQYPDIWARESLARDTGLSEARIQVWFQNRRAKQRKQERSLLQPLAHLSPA

PROP1 [31] = molecular target: PROP1 (Homo sapiens, UniProt O75360 56-141, R99H)
Sequence of PROP1 (Homo sapiens, UniProt O75360 56-141, R99H) (O75360 56-141 R99H): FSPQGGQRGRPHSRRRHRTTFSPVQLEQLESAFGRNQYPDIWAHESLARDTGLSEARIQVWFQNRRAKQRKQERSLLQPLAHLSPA

PROP1 [32] = molecular target: PROP1 (Homo sapiens, UniProt O75360 56-141, F88S)
Sequence of PROP1 (Homo sapiens, UniProt O75360 56-141, F88S) (O75360 56-141 F88S): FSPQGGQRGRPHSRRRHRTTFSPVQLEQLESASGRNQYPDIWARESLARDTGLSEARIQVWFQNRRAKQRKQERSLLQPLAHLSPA

Sequence of HOXB9 (Homo sapiens, UniProt P17482 171-250, T197M) (P17482 171-250 T197M): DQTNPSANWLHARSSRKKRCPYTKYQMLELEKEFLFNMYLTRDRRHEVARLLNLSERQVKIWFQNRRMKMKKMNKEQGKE
Sequence of HOXB9 (Homo sapiens, UniProt P17482 171-250) (P17482 171-250): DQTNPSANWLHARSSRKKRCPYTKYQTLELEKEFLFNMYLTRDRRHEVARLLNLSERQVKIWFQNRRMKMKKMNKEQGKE
Sequence of HOXC10 (Homo sapiens, UniProt Q9NYD6 254-340) (Q9NYD6 254-340): as the sequence (Q9NYD6 254-340 K271E) above, with E18K counted along it
Sequence of HOXD13 (Homo sapiens, UniProt P35453 263-343, T313R) (P35453 263-343 T313R): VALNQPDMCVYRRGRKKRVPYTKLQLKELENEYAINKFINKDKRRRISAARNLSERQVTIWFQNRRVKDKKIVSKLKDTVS

In the case of ATAAAATA, the binding signal (HOXB9 [1]) was 9.86 upbm affinity estimate (log intensity, higher = more binding, comparable within an allelic series), the binding signal (HOXC10 [2]) was 12.3 upbm affinity estimate (log intensity, higher = more binding, comparable within an allelic series) and the binding signal (HOXB9 [3]) was 11.8 upbm affinity estimate (log intensity, higher = more binding, comparable within an allelic series). The binding signal (HOXD13 [4]) was 10.8 upbm affinity estimate (log intensity, higher = more binding, comparable within an allelic series), the binding signal (HOXC9 [5]) was 12.5 upbm affinity estimate (log intensity, higher = more binding, comparable within an allelic series) and the binding signal (HOXD13 [6]) was 11.8 upbm affinity estimate (log intensity, higher = more binding, comparable within an allelic series). For the same sequence, the binding signal (HOXC10 [7]) was 11.7 upbm affinity estimate (log intensity, higher = more binding, comparable within an allelic series), the binding signal (HOXD13 [8]) was 11.6 upbm affinity estimate (log intensity, higher = more binding, comparable within an allelic series) and the binding signal (HOXB9 [9]) was 11.4 upbm affinity estimate (log intensity, higher = more binding, comparable within an allelic series). The binding signal (HOXC9 [10]) was 11.3 upbm affinity estimate (log intensity, higher = more binding, comparable within an allelic series).
In the case of GAGTCTCC, the binding signal (HOXB9 [1]) was 8.54 upbm affinity estimate (log intensity, higher = more binding, comparable within an allelic series), the binding signal (HOXC10 [2]) was 10 upbm affinity estimate (log intensity, higher = more binding, comparable within an allelic series) and the binding signal (HOXB9 [3]) was 8.49 upbm affinity estimate (log intensity, higher = more binding, comparable within an allelic series). For the same sequence, the binding signal (HOXC10 [7]) was 9.99 upbm affinity estimate (log intensity, higher = more binding, comparable within an allelic series) and the binding signal (HOXB9 [9]) was 8.45 upbm affinity estimate (log intensity, higher = more binding, comparable within an allelic series).
In the case of TCCCGGGA, the binding signal (HOXB9 [1]) was 8.9 upbm affinity estimate (log intensity, higher = more binding, comparable within an allelic series), the binding signal (ALX4 [11]) was 8.7 upbm affinity estimate (log intensity, higher = more binding, comparable within an allelic series) and the binding signal (ALX4 [12]) was 8.23 upbm affinity estimate (log intensity, higher = more binding, comparable within an allelic series). The binding signal (HOXB9 [3]) was 8.93 upbm affinity estimate (log intensity, higher = more binding, comparable within an allelic series) and the binding signal (HOXB9 [9]) was 8.89 upbm affinity estimate (log intensity, higher = more binding, comparable within an allelic series).
For GGTCGTTA, the binding signal (HOXB9 [1]) was 9.98 upbm affinity estimate (log intensity, higher = more binding, comparable within an allelic series), the binding signal (HOXC10 [2]) was 12.2 upbm affinity estimate (log intensity, higher = more binding, comparable within an allelic series) and the binding signal (HOXC10 [7]) was 12.2 upbm affinity estimate (log intensity, higher = more binding, comparable within an allelic series).
With AATATAAT the binding signal (HOXB9 [1]) was 9.96 upbm affinity estimate (log intensity, higher = more binding, comparable within an allelic series), the binding signal (HOXB6) was 10 upbm affinity estimate (log intensity, higher = more binding, comparable within an allelic series) and the binding signal (ALX3 [13]) was 8.52 upbm affinity estimate (log intensity, higher = more binding, comparable within an allelic series). The binding signal (PAX4 [14]) was 10.7 upbm affinity estimate (log intensity, higher = more binding, comparable within an allelic series), the binding signal (ALX3 [15]) was 11.4 upbm affinity estimate (log intensity, higher = more binding, comparable within an allelic series) and the binding signal (ALX3 [16]) was 9.35 upbm affinity estimate (log intensity, higher = more binding, comparable within an allelic series). For the same sequence, the binding signal (ALX3 [17]) was 9.24 upbm affinity estimate (log intensity, higher = more binding, comparable within an allelic series) and the binding signal (ALX3 [18]) was 8.65 upbm affinity estimate (log intensity, higher = more binding, comparable within an allelic series).
CCCGATGC was tested, and the binding signal (HOXB9 [1]) was 8.47 upbm affinity estimate (log intensity, higher = more binding, comparable within an allelic series), the binding signal (HOXC9 [19]) was 9.5 upbm affinity estimate (log intensity, higher = more binding, comparable within an allelic series) and the binding signal (HOXB9 [3]) was 8.13 upbm affinity estimate (log intensity, higher = more binding, comparable within an allelic series). For the same sequence, the binding signal (HOXC9 [20]) was 9.57 upbm affinity estimate (log intensity, higher = more binding, comparable within an allelic series), the binding signal (HOXD13 [4]) was 9.52 upbm affinity estimate (log intensity, higher = more binding, comparable within an allelic series) and the binding signal (HOXC9 [5]) was 9.49 upbm affinity estimate (log intensity, higher = more binding, comparable within an allelic series). The binding signal (HOXD13 [6]) was 9.47 upbm affinity estimate (log intensity, higher = more binding, comparable within an allelic series), the binding signal (HOXD13 [8]) was 9.71 upbm affinity estimate (log intensity, higher = more binding, comparable within an allelic series) and the binding signal (HOXB9 [9]) was 8.19 upbm affinity estimate (log intensity, higher = more binding, comparable within an allelic series). The binding signal (HOXC9 [10]) was 9.68 upbm affinity estimate (log intensity, higher = more binding, comparable within an allelic series).
In the case of AGGCCCCC, the binding signal (HOXB9 [1]) was 8.34 upbm affinity estimate (log intensity, higher = more binding, comparable within an allelic series), the binding signal (PAX4 [21]) was 9.04 upbm affinity estimate (log intensity, higher = more binding, comparable within an allelic series) and the binding signal (PAX4 [22]) was 9.05 upbm affinity estimate (log intensity, higher = more binding, comparable within an allelic series). For the same sequence, the binding signal (HOXA2 [23]) was 7.07 upbm affinity estimate (log intensity, higher = more binding, comparable within an allelic series), the binding signal (HOXB9 [3]) was 8.29 upbm affinity estimate (log intensity, higher = more binding, comparable within an allelic series) and the binding signal (ALX3 [13]) was 7.63 upbm affinity estimate (log intensity, higher = more binding, comparable within an allelic series). For the same sequence, the binding signal (PAX4 [24]) was 9.09 upbm affinity estimate (log intensity, higher = more binding, comparable within an allelic series), the binding signal (HOXA2 [25]) was 9.91 upbm affinity estimate (log intensity, higher = more binding, comparable within an allelic series) and the binding signal (PAX4 [14]) was 8.99 upbm affinity estimate (log intensity, higher = more binding, comparable within an allelic series). The binding signal (ALX3 [15]) was 7.61 upbm affinity estimate (log intensity, higher = more binding, comparable within an allelic series), the binding signal (PAX4 [26]) was 8.97 upbm affinity estimate (log intensity, higher = more binding, comparable within an allelic series) and the binding signal (ALX3 [16]) was 7.47 upbm affinity estimate (log intensity, higher = more binding, comparable within an allelic series). The binding signal (HOXB9 [9]) was 8.32 upbm affinity estimate (log intensity, higher = more binding, comparable within an allelic series), the binding signal (ALX3 [17]) was 7.5 upbm affinity estimate (log intensity, higher = more binding, comparable within an allelic series) and the binding signal (PAX4 [27]) was 9.06 upbm affinity estimate (log intensity, higher = more binding, comparable within an allelic series). The binding signal (HOXA2 [28]) was 10.2 upbm affinity estimate (log intensity, higher = more binding, comparable within an allelic series), the binding signal (ALX3 [18]) was 7.61 upbm affinity estimate (log intensity, higher = more binding, comparable within an allelic series) and the binding signal (HOXA2 [29]) was 7.21 upbm affinity estimate (log intensity, higher = more binding, comparable within an allelic series).
In the case of GCCTTCCC, the binding signal (HOXB9 [1]) was 8.39 upbm affinity estimate (log intensity, higher = more binding, comparable within an allelic series), the binding signal (HOXC9 [19]) was 9.49 upbm affinity estimate (log intensity, higher = more binding, comparable within an allelic series) and the binding signal (HOXB9 [3]) was 8.31 upbm affinity estimate (log intensity, higher = more binding, comparable within an allelic series). For the same sequence, the binding signal (HOXC9 [20]) was 9.55 upbm affinity estimate (log intensity, higher = more binding, comparable within an allelic series), the binding signal (HOXC9 [5]) was 9.63 upbm affinity estimate (log intensity, higher = more binding, comparable within an allelic series) and the binding signal (PROP1 [30]) was 6.64 upbm affinity estimate (log intensity, higher = more binding, comparable within an allelic series). The binding signal (PROP1 [31]) was 6.59 upbm affinity estimate (log intensity, higher = more binding, comparable within an allelic series), the binding signal (HOXB9 [9]) was 8.38 upbm affinity estimate (log intensity, higher = more binding, comparable within an allelic series) and the binding signal (HOXC9 [10]) was 9.61 upbm affinity estimate (log intensity, higher = more binding, comparable within an allelic series). For the same sequence, the binding signal (PROP1 [32]) was 6.59 upbm affinity estimate (log intensity, higher = more binding, comparable within an allelic series).
